High-throughput results deposited in PubChem by National Center for Advancing Translational Sciences (NCATS).
Sampled rows, rich in hits. Any-hit rate of the full collection: about 4.2%.
D1 ag: Allosteric Agonists of the Human D1 Dopamine Receptor: qHTS | activation, % at 2 µM | 360,000 tested, 1% active | HEK293 T-REx D1 cells, calcium flux, agonist mode; in the data active = activation above about 30%; note: 0% is about no effect
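Tetracycline-induced HEK293 TREx D1 cells, force-coupled to calcium signalling, were dye-loaded with a no-wash calcium kit. Compound was pin-added after a 10 s baseline. Fluorescence was read kinetically at 1 cycle/s for 180 s, with calcium rises flagged as agonism.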
D1 PAM: Potentiators of Human D1 Dopamine Receptor: qHTS; D(1A) dopamine receptor (Homo sapiens), P21728; HEK293 TREx D1 cells, calcium flux, dopamine EC20 potentiation; potentiation, % at 10 µM; 360,000 tested, 0.036% active; AID 504651, 2011; in the data active = potentiation above about 30%; note: 0% is about no effect
TRPV1 agonist: HTS Assay for Compounds that Act as Agonists of the Vanilloid Receptor 1. activation, % at 8.33 µM. 320,000 tested, 0.19% active. TRPV1-expressing cells, Fluo-8 calcium influx, agonist mode. Transient receptor potential cation channel subfamily V member 1 (Homo sapiens), Q8NER1; in the data active = activation above about 80%; inconclusive = between about 30% and that limit; note: 0% is about no effect
Target sequence (Q8NER1 whole entry, looked up): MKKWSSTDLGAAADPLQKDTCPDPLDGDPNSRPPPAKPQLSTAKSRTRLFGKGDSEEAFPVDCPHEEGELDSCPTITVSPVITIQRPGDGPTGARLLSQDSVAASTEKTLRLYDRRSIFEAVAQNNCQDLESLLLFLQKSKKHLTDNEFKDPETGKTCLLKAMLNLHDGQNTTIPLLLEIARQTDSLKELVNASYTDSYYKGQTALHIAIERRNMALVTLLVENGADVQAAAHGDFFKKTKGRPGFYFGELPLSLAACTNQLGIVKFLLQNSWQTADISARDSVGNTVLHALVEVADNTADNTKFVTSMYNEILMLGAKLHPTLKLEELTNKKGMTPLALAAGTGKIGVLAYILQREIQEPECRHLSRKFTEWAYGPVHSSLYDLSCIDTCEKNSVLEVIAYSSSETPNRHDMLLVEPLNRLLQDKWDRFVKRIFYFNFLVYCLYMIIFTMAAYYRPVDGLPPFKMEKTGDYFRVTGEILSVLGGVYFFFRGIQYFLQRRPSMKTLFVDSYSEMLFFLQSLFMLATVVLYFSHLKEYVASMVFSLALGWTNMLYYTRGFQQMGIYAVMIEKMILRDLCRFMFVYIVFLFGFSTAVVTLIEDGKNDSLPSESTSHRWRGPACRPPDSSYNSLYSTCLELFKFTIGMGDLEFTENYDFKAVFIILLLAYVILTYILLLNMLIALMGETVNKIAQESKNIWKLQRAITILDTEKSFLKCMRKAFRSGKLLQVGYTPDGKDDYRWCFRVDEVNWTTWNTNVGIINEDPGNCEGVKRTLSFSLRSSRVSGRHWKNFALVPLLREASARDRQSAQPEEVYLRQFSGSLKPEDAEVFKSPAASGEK
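Cells expressing TRPV1 were dye-loaded with Fluo-8 and read kinetically: 10 s baseline, 3 min after compound (agonist portion), then 2 min after EC20 capsaicin (allosteric enhancer portion). Calcium-bound dye fluorescence at 480/520 nm.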
TRPV1 PAM: HTS Assay for Compounds that Act as Potentiators of the Vanilloid Receptor 1 | Transient receptor potential cation channel subfamily V member 1 (Homo sapiens), Q8NER1 | AID 540277, 2011 | TRPV1-expressing cells, Fluo-8 calcium influx, capsaicin EC20 potentiation | potentiation, % at 8.33 µM | 320,000 tested, 0.02% active; in the data active = potentiation above about 80%; inconclusive = between about 30% and that limit; note: 0% is about no effect
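TRPV1-expressing cells were cultured overnight at 35.5C and loaded with Fluo-8 calcium dye for 40 to 90 min at room temperature. After a 10 s baseline, compound was added and calcium influx was read kinetically for 3 min (ex 480/em 520 nm).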
D1 antag: Antagonist of Human D 1 Dopamine Receptor: qHTS. D(1A) dopamine receptor (Homo sapiens), P21728. HEK293 TREx D1 cells, calcium flux, dopamine EC80; stronger effect = lower value. activity change, negative = inhibition, % at 10 µM. 360,000 tested, 3.2% active; in the data active = activity change below about -30%; note: % is set by controls: 0 for no effect and ±100 for the full control effect
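Cells carrying a force-coupled, tetracycline-inducible human D1 receptor report calcium flux. Each well gets a 10 s baseline, compound with 180 s monitoring, then an EC80 dopamine stimulus with a second 180 s kinetic read.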
* hit, by the source's call; ? = inconclusive; · = no result shown.

SMILES | D1 ag | D1 PAM | TRPV1 agonist | TRPV1 PAM | D1 antag
O=C1C=C(c2ccc3c(c2)oc2ccccc23)C[C@@H](c2ccc3c(c2)OCO3)C1 | 0 | 0 | -4 | 5 | -33*
Cc1cc(=O)[nH]c2nnc(SCc3ccc(Cl)c(Cl)c3)n12 | 0 | 0 | · | · | ·
CCOC(=O)c1cc(S(=O)(=O)N2CCN(c3cc(C)ccc3C)CC2)[nH]n1 | 7 | -2 | · | · | -17
Cc1ccc(-c2noc(CN(C3CCCCC3)S(=O)(=O)c3ccc(C)cc3)n2)cc1 | 5 | -1 | · | · | 6
O=C(CNCc1ccc(Cl)cc1)Nc1ccc(C(=O)N2CCCCC2)cc1 | 9 | -10 | 27 | -19 | -6
COc1ccc(C(CNC(=O)c2ccc(C)cc2)N2CCOCC2)cc1 (stereo unspecified) | 1 | 0 | · | · | 0
Cc1cccc(CSc2nc3sc(C)c(C)c3c(=O)n2Cc2ccco2)c1 | 3 | -2 | 1 | 4 | 25
Nn1c(Cc2cccc3ccccc23)nnc1SCCOc1ccc(Br)cc1 | 11 | -6 | -1 | -6 | -25
Cc1ccccc1C(=O)NCc1ccc2c(c1)CCN2C(=O)c1ccccc1 | 8 | -4 | · | · | -41*
CCCCn1c2nc3ccccc3nc2c2c(=O)n(CCC(C)C)cnc21 | 3 | -3 | -4 | 0 | -42*
CCCn1c(SC(C)C(=O)N2CCOCC2)nc2ccc(Br)cc2c1=O (stereo unspecified) | 0 | -6 | 83* | -7 | 3
COC(=O)C1=C(N)c2c(F)cccc2C1(C#N)c1ccccc1 (stereo unspecified) | 0 | -5 | -5 | -5 | -32*
C1=C(c2ccccc2)CCN(c2ncnc3nc[nH]c23)C1 | 2 | -10 | 2 | 19 | -66*
CCOC(=O)c1ccc(Nc2cc(C)nc(C)c2C(=O)OCC)cc1 | -1 | -1 | ? | -11 | ·
Cc1ccc(N2CCN(C(=S)c3ccc(N(C)C)cc3)CC2)cc1 | 1 | -4 | -1 | 2 | -11
COc1cc(Cl)c(C)cc1NC(=O)Cn1ncc2c(=O)oc3ccccc3c21 | 1 | 1 | · | · | -1
CCCCCCCCCCCCCCCC[N+](C)(C)CC | 41* | -7 | -1 | 1 | -25
COc1ccc2c(c1O)-c1ccccc1CCN(C)C2 | 0 | -2 | 0 | -8 | -16
Cc1ccc(N(C)C(=O)c2cc(S(=O)(=O)N3CCc4ccccc43)cn2C)cc1 | 2 | -17 | 20 | -5 | -29
CS(=O)(=O)c1ncc(Cl)c(C(=O)N(Cc2ccc(Cl)cc2)Cc2ccco2)n1 | 0 | -3 | · | · | -63*
COc1ccccc1C1CC(c2ccccc2)=NN1S(=O)(=O)c1ccccc1 (stereo unspecified) | 4 | 2 | 16 | -3 | -34*
Cc1ccc(Cn2c(=O)n(C)c(=O)c3sccc32)cc1 | 10 | -3 | 1 | -4 | -24
COc1cccc(Cn2ncc3c4sc(C)cc4n(C)c3c2=O)c1 | 7 | -5 | · | · | 10
CCOC(=O)NC(c1cccc(Cl)c1)C1CCCCCC1=O (stereo unspecified) | 0 | -4 | -10 | 9 | -11
NC(=O)c1ccsc1NC(=O)c1ccc(S(=O)(=O)N2CCCc3ccccc32)cc1 | -1 | 2 | 8 | 13 | -25
SMILES | D1 ag | D1 PAM | TRPV1 agonist | TRPV1 PAM | D1 antag
CN(C)CCC1Sc2ccccc2Oc2ccccc21 (stereo unspecified) | 28 | -6 | -3 | 8 | 0
Cc1cccc(C)c1NC(=O)COC(=O)Cc1ccsc1 | 3 | -6 | 3 | 1 | 10
Cn1nnnc1SCCCNCc1ccc(-c2ccc(F)c(Cl)c2)o1 | 30 | 0 | · | · | -15
CCN(CC)CCNC(=O)c1[nH]c2ccc(OCc3ccccc3)cc2c1C | 126* | -7 | 0 | 9 | -64*
COc1ccc(N2CCN(S(=O)(=O)CCNC(=O)c3c(F)cccc3Cl)CC2)cc1 | 4 | -2 | · | · | -15
Cc1c(C(=O)N2CCOCC2)c(S(=O)(=O)Nc2cccc(C#N)c2)c(C)n1C | 2 | -3 | -1 | -7 | -49*
COc1ccc(N=Cc2c(O)c3ccccc3n2C(C)=O)cc1 | 119* | -10 | ? | -8 | -22
CCOC(=O)[C@H]1[C@H]2COc3ccc(Cl)cc3[C@@H]2N2C(=O)c3ccc(C)cc3NC(=O)[C@@]12C | 3 | -3 | 99* | ? | -8
O=C(Nc1cccc(Cl)c1)C1CCCN(c2nn3cc(-c4ccc(F)cc4)nc3s2)C1 (stereo unspecified) | 2 | 5 | · | · | 7
CC(C)n1cc(CN2CCC(C(=O)Nc3cccc(-c4cccc(Cl)c4)c3)CC2)cn1 | 41* | -4 | 3 | -42 | -21
CC(C)Cn1cc(C(=O)NCCCN2CCCC2=O)c2c3ccccc3n(C)c2c1=O | -1 | 2 | 4 | -1 | -30*
Cc1cc(C)nc(/N=C(\N)Nc2cccc(OCc3ccccc3)c2)n1 | 66* | -15 | 18 | -5 | -55*
COc1ccc(-c2nnn(CC(=O)N(c3cccc(O)c3)C(C)C(=O)NC3CCCC3)n2)cc1OC (stereo unspecified) | 1 | -8 | 4 | -8 | -32*
O=C(NCc1ccccc1Cl)c1cc2ccccc2o1 | 34* | -3 | · | · | -33*
CCc1ccc(-n2nc(CO)c(C(=O)NCCCc3ccccc3)n2)cc1 | 7 | 5 | · | · | -21
Cc1cccc(CCN2CCN=C2Nc2ccccc2)c1 | 46* | 0 | 3 | 27 | -40*
Cc1cccc(N(CC(=O)N/N=C/c2cc([N+](=O)[O-])ccc2Cl)S(C)(=O)=O)c1C | 0 | -1 | -2 | -18 | -45*
COc1ccc(C(=O)NC(C)CCc2ccccc2)cc1 (stereo unspecified) | 0 | -1 | 26 | -30 | -2
N#CCCn1nc(-c2ccc([N+](=O)[O-])cc2)cc1Nc1ccccc1NC(=O)C(F)(F)F | 31* | -8 | 4 | -3 | -27
CCCCCCc1cc2cc(-c3nnc(-c4ccccc4O)o3)c(=O)oc2cc1O | 356* | 0 | ? | 2 | 2
CCOC(=O)[C@H]1[C@H]2COc3ccc(Cl)cc3[C@@H]2N2C(=O)c3ccccc3NC(=O)[C@@]12C | 4 | 0 | ? | 1 | 14
COc1ccccc1C(=O)Nc1ccccc1OCc1cc(=O)n2ccccc2n1 | 1 | 1 | · | · | -19
